Screening results: PubChem, National Center for Advancing Translational Sciences (NCATS)
Only some compounds are listed: those with a hit (about 12% of all), similar ones and a draw of the others.
Sfp PPTase inh: qHTS Assay for Inhibitors of Bacillus subtilis Sfp phosphopantetheinyl transferase (PPTase); Potency, µM, without a hit: largest response in the series, negative = inhibition, hits mostly inhibitors; 3.5% of 310,000 active; 4'-phosphopantetheinyl transferase ffp (Bacillus subtilis), Q9F4F7; Biochemical Sfp PPTase activity, qHTS;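 further: the enzyme is Sfp with the accession as filed and its product quenches rhodamine fluorescence; 0% = enzyme reaction without inhibitor and -100% = no enzyme wells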
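Buffer: 50 mM Hepes-Na pH 7.6, 10 mM MgCl2, 0.01% Nonidet P-40, 0.01% BSA. Enzyme 15 nM, pre-exposed to compound 15 min; substrates then added and fluorescence change tracked over 30 min.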
G9a inh: qHTS Assay for Inhibitors of Histone Lysine Methyltransferase G9a; 8.8% of 350,000 active; G9a H3K9 monomethylation, AlphaScreen, 2 h; Potency, µM (series often up to 102 µM), without a hit: at the highest dose activity, negative = inhibition, hits mostly inhibitors; further: on the % scale 0 is the no-effect control and ±100 the full control effect; nearly all actives have a fitted effect of over 75% in size
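Step 1: enzyme (final 20 nM) with compound, 15 min RT. Step 2: substrate peptide 500 nM and SAM 20 uM, 2 h RT. Step 3: anti-H3K9me1 antibody and AlphaScreen beads, 10 min, then plate read.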
BAZ2B inh: qHTS Assay for Inhibitors of BAZ2B | Bromodomain adjacent to zinc finger domain protein 2B (Homo sapiens), Q9UIF8 | AlphaScreen BAZ2B-H3K14Ac peptide displacement | Potency, µM (top dose mostly 114 µM), for inactives: top-dose activity change, negative = inhibition, actives largely listed as inhibitors | 4.4% of 360,000 active; further: on the % scale 0 is the no-effect control and ±100 the full control effect; nearly all actives have a fitted effect of over 60% in size
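Inhibition is scored as reduced AlphaScreen emission. The BAZ2B/b-H3(5-23)K14Ac complex (50 nM each) in PBS pH 7.4, 0.01% Tween-20 meets compound (up to 110 uM) for 30 min at RT before bead addition.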
JMJD2A Tudor: qHTS Assay for Inhibitors of JMJD2A-Tudor Domain; Lysine-specific demethylase 4A (Homo sapiens), O75164; AlphaScreen JMJD2A-Tudor / H3K4me3 peptide binding; Potency, µM (top dose mostly 114 µM), without a hit: top-dose activity change, negative = inhibition, hits mostly inhibitors; 4.4% of 390,000 active; AID 504339, 2011; further: on the % scale 0 is the no-effect control and ±100 the full control effect; nearly all actives have a fitted effect of over 50% in size
HP1b binding inh: HTS for Inhibitors of HP1-beta Chromodomain Interactions with Methylated Histone Tails. Chromobox protein homolog 1 (Homo sapiens), P83916. 0.56% of 390,000 active. AlphaScreen HP1-beta / biotin-H3K9me3 peptide binding. Potency, µM (titrated, usually from 114 µM), inactives show top-dose activity change, negative = inhibition, actives largely listed as inhibitors; further: nearly all actives have a fitted effect of over 70% in size
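HP1-beta protein (50 nM final) preincubated 30 min at room temperature with biotinylated H3(1-18)K9me3 peptide (50 nM) in PBS pH 7.4, 0.01% Tween-20, then compound added for 30 min. AlphaScreen streptavidin donor/nickel chelate acceptor beads (10 ug/mL final), 30 min dark, luminescence read.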
Starred values were filed as active, the others as inactive; ? = inconclusive; · = no result shown; ! = not active in a repeat; [ ] = another dose, or the depositor's remark. The call rests on the fitted dose curve; in most records, active means well fitted curve in the direction sought with a large enough effect; inconclusive means small, poorly fitted or top-dose-only effect, or another doubt; inactive means no such curve, though single readings can be large; an effect the other way counts as inactive or inconclusive. Potency means the concentration at half of the fitted maximal effect.

SMILES | Sfp PPTase inh | G9a inh | BAZ2B inh | JMJD2A Tudor | HP1b binding inh
CN(C)c1nc(N)c(C#N)c(C#N)c1C#N | · | · | · | -10% | 33%
COc1ccc(O)c(C(=O)c2cc(SCC(=O)O)c3nc4sc5c(c4c(=O)n3c2)CCCC5)c1 | ? | -33%[12.7 µM] | 22µM* | 25µM* | 25µM*
CC(C)c1ccc(O)c(NC(=S)NC(=O)c2cccnc2)c1 | 1% | -14% | -15% | 3% | 15%
CNS(=O)(=O)c1ccc(NC(=O)c2ccccn2)cc1 | -6% | 11%[59 µM] | 7% | 13µM* | -4%
CN(C)c1ccc(/C=N/Nc2ccc(-n3ccnc3)nn2)cc1 | 45µM* | ? | 18µM* | ? | -1%
COc1ccc(C2Nc3ccccc3C(=O)N2Cc2ccco2)cc1COc1ccc(NC(C)=O)cc1 (configuration not stated) | ? | ? | -6% | 89µM*! | 8%
CCOC(=O)C(=NCCCN(C)C)NNc1cc(C(F)(F)F)ccc1Cl | -35% | 40µM* | -34% | 45µM* | ?
COc1cc2ncnc(NCc3cccc(Cl)c3)c2cc1OC | 3% | 40µM* | -4% | -4% | 29%
Cn1cccc1/C=N/NC(=O)c1cc2ccccc2cc1O | 8% | -8% | 28µM* | ? | ?
CC(C)(C)NC(=O)C1CCN(c2nc3ccccc3nc2C(F)(F)F)CC1 | · | -1%[59 µM] | 1% | -10% | 32%
COc1ccc(C(CC(=O)NCc2ccccc2)Sc2n[nH]c(-c3ccc(Cl)cc3)n2)cc1 (configuration not stated) | 5% | 25µM* | 7% | -17% | 20%
COc1ccc2cc1Oc1ccc(cc1)CC1c3c(cc(OC)c4c3Oc3cc5c(cc3O4)CCNC5C2)CCN1C (configuration not stated) | ? | ? | 6.3µM* | 11µM* | ?
O=C1C[C@@H]2c3c(cccc3CN1Cc1ccc(Cl)cc1)C[C@@H](O)[C@H]2O | · | · | · | -13% | 22%
Cn1c(=O)c2nc3ccc(NC(=O)C(F)(F)F)cc3nc2n(C)c1=O | · | 5%[59 µM] | -1% | 3% | 37%
Nc1ncnc2c1ncn2[C@@H]1O[C@H](CNCC(O)CO)[C@@H](O)[C@H]1O (some centres not stated) | · | · | · | -11% | 31%
CC1CCCCC12NC(=O)N(CC(=O)NCCc1ccc(S(N)(=O)=O)cc1)C2=O (configuration not stated) | · | -4%[12.7 µM] | -2% | -9% | 31%
Cc1nc(-c2ccc(Cl)cc2)sc1CCNC(=O)C(=O)Nc1ccc2c(c1)OCCO2 | · | 22%[59 µM] | -2% | -12% | 20%[57 µM]
Cc1ccc2[nH]c(=O)c(CNC(C)(C)C)cc2c1 | 5.6µM* | ? | -28% | 0% | 14%
Cc1cccn2cc(CSc3nnc(Nc4ccc(C(C)C)cc4)s3)nc12 | -2% | 40µM* | -37% | -29% | 14%
CCC(=O)Nc1nnc(SCc2ccc(F)cc2)s1 | 11% | 8.9µM* | 1% | 3% | 46%
COc1ccc(Cc2nn3c(Cn4nnc5ccccc54)nnc3s2)cc1 | 16µM* | 1.6µM* | -38% | 89µM* | ?
COc1ccc(/C=N/c2nc3ccccc3n2CCN2CCCCC2)cc1OC | 23% | -40%[59 µM] | 0% | -25% | 14%
CC(=O)c1ccc(N2CCN(CC(=O)N(CC(C)C)c3c(N)n(CC(C)C)c(=O)[nH]c3=O)CC2)cc1 | 17% | -3% | -37% | -24% | 50%
Cc1nc(NC(=O)c2ccccc2)sc1-c1csc(Nc2ccc(Cl)cc2)n1 | 12% | 45µM* | -38%[57.1 µM] | · | ·
COc1cccc(/C=C/C(=O)OCC(=O)c2ccccc2)c1OC | · | · | · | 24% | 101%
SMILES | Sfp PPTase inh | G9a inh | BAZ2B inh | JMJD2A Tudor | HP1b binding inh
C=CCn1c(-c2cccc(S(=O)(=O)N(CC)CC)c2)n[nH]c1=S | ? | 3.5µM* | · | 13µM* | 13%
Cc1ccc(S(=O)(=O)N2CCN(c3nc(-c4cccs4)nc(C)c3C)CC2)cc1 | · | · | · | -14% | 3%
Nc1nc(-c2ccc3ccccc3c2)cs1 | 0% | 50µM* | ? | -36% | -36%
O=C(Nc1nnc(-c2ccccc2)s1)c1cccc(S(=O)(=O)N2CCOCC2)c1 | 3% | ? | -4% | 79µM* | 13%
COc1ccc(NC(=O)CCC(=O)Nc2nnc(C3CCCCC3)s2)c(OC)c1 | ? | 71µM* | -11% | -10% | 27%
COc1ccccc1CN1CCCCCC1 | 8% | 40µM* | ? | 1.3µM* | ?
COc1cccc(/C=N/n2c(=S)n(C)c3cc(C)c(C)cc32)c1OC | 4% | ? | -4%[57.1 µM] | -31% | 7%
O=c1c(NCc2cccs2)nccn1-c1ccc(F)cc1 | · | -10%[59 µM] | -20% | -18% | 4%
Cc1cccc(N2CCN(C(=O)c3ccc(N4CCCC4=O)cc3)CC2C)c1 (configuration not stated) | 10% | 38%[0.501 µM] | -30% | -26% | 46%
CCOC(=O)c1ccc(NC(=O)CCCn2nc(C)c3sc4ccccc4c3c2=O)cc1 | · | -10%[59 µM] | -34% | -10% | 60%
CCOc1ccc(NCc2cc3cc(OC)ccc3[nH]c2=O)cc1 | -1% | ? | -27% | ? | -4%
CCCN(CCC)C(=O)CC(c1ccccc1)c1ccco1 (configuration not stated) | 45µM* | · | -26% | -6% | 33%
Cn1nccc1NC(=O)NC(=O)c1c(Cl)cccc1Cl | 18% | 20% | -3% | -6% | 30%
